HT1080NT lethal: kills 2HG-producing HT-1080-NT fibrosarcoma cells | HT-1080-NT fibrosarcoma viability, CellTiter-Glo ATP luminescence, 48 h | hit rate 1.6% among 360,000 | Potency, µM (top dose mostly 46.1 µM), for inactives: at the top dose activity, negative = less viability, most hits filed as cytotoxic;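 note: NT is the 2HG producing partner of a matched IDH1 knockdown line; potency is the fitted concentration of half-maximal effect; 0% = DMSO-treated cells and -100% = media-only wells without cells; nearly all actives have a fitted effect of over 55% in size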
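A 48-hour cytotoxicity screen used HT-1080-NT cells plated 2 hours before compound delivery. ATP-based CellTiter-Glo luminescence measured viability, normalized to DMSO and no-cell controls.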
TDP1 cell noCPT: qHTS for Inhibitors of human tyrosyl-DNA phosphodiesterase 1 (TDP1): qHTS in cells in absence of CPT | DT40 Tdp1-/- hTDP1 cells, no CPT, ATP luminescence, 48 h | Potency, µM (top dose mostly 46.2 µM), for the others: at the top dose activity change, negative = growth inhibition, actives largely listed as inhibitors | hit rate 15% among 420,000 | AID 686978, 2013; note: potency is the fitted concentration of half-maximal effect; nearly all actives have a fitted effect of over 55% in size
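Luminescent ATP content (CellTiter-Glo) served as the growth readout. Knockout chicken DT40 cells expressing human TDP1 were exposed to compounds without camptothecin for a minimum 48 hr at 37 °C.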
ELG1 DNA repair: inhibitors of ELG1-dependent DNA repair in HEK293T cells | HEK293T ELG1-luciferase reporter, luminescence, 16 h; DNA damage induced by 5-fluorouridine | hit rate 2.3% among 330,000 | Potency, µM (titrated, usually from 46.1 µM), inactives show top-dose activity change, negative = inhibition, usual class: inhibitors; note: potency is the fitted concentration of half-maximal effect; nearly all actives have a fitted effect of over 55% in size
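Cells (2,000 per well) received 5-fluorouridine plus test compound or DMSO and were incubated 16 hr at 37 °C, 5% CO2. Luciferase activity was read by luminescence 30 min after ONE-Glo addition; signal suppression marked inhibition of damage-induced ELG1 function.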
HT1080 IDH1KD tx: HT-1080 IDH1 knockdown cell toxicity (counter line) | HT-1080 IDH1 knockdown viability, ATP luminescence, 48 h | Potency, µM (highest dose often 46.1 µM), without a hit: at the top dose activity, negative = toxicity, hits mostly cytotoxic | hit rate 2% among 360,000;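 note: potency is the fitted concentration of half-maximal effect; 0% = DMSO wells and -100% = cell-free medium wells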
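Knockdown cells (IDH1KD HT-1080) received compounds 2 h after plating at 750 cells/well and were kept 48 h at 37 °C in 5% FBS RPMI. A CellTiter-Glo luminescence read gave % activity for curve fitting.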
DT40 TDP1 CPT: growth inhibition of DT40 Tdp1-/-;hTDP1 cells with camptothecin (screen for TDP1 inhibitors); chicken DT40 Tdp1-/-;hTDP1 cells + 20 nM CPT, ATP luminescence, 48 h; hit rate 12% among 420,000; Potency, µM (doses to about 46.2 µM), for inactives: at the highest dose activity change, negative = growth inhibition, actives largely listed as inhibitors; AID 686979; note: potency is the fitted concentration of half-maximal effect; nearly all actives have a fitted effect of over 55% in size
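Chicken DT40 Tdp1-/- cells stably complemented with human TDP1 were seeded at 400 cells/well in medium containing 20 nM camptothecin, exposed to pin-transferred compounds, and grown at 37 °C for at least 48 hr. Viability was read as ATP luminescence.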
IL-1B inflam inh: blocks inflammasome-driven IL-1 beta release; THP-1 LPS/ATP IL-1B secretion, AlphaLISA, 16 h; stronger effect = lower value; activity change, % at 57.5 µM; hit rate 4.7% among 360,000; AID 743279; in the data active = activity change below about -50%; inconclusive = mostly about -30% to -49%
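THP-1 cells pretreated 1 hr with compounds (up to 57.5 uM final), then stimulated with LPS (250 ng/mL final) plus ATP (1.25 mM final); secreted IL-1B measured by AlphaLISA after 16 hr, decreased signal indicating inhibition.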
Active calls of the source: *; i = inactive; ? = inconclusive; / = not tested or not shown; [ ] = remark or other dose. Rows were chosen to be rich in hits. Some 19% of all compounds tested hit in one or more screens of this group. Unless noted, calls come from the whole dose curve; as a rule, active = well fitted curve in the direction sought with a large enough effect; inconclusive = small, poorly fitted or top-dose-only effect, or another doubt; inactive = no such curve, though single readings can be large; an effect the other way counts as inactive or inconclusive. Unless noted, % is set by controls: 0 for no effect and ±100 for the full control effect.

SMILES | HT1080NT lethal | TDP1 cell noCPT | ELG1 DNA repair | HT1080 IDH1KD tx | DT40 TDP1 CPT | IL-1B inflam inh
C=C1C(=O)O[C@@H]2C3OC3(C)CC/C=C(\C)CC[C@@H]12 (stereo not given in full) | / | 11µM* | / | / | 11µM* | /
Cc1ccc(CCNC(=O)c2cnc3c(-c4ccc(F)cc4)c(C)nn3c2C)cc1 | / | -2% | / | / | -6% | /
Cc1ccc(Cn2c(C(=O)NCCCN3CCOCC3)cc3sccc32)cc1 | 16µM* | ? | 6% | ? | -24% | 22
CCOC(=O)Cn1ccc(NC(=O)COc2ccc(F)cc2F)n1 | 3% | 3% | 28% | -1% | -3% | 11
Cc1nc2cc(-c3ccccc3)nn2c(C)c1CCC(=O)N1CCN(c2ccccn2)CC1 | / | / | 8% | / | / | /
CCOc1ccc(CCNC(=O)COC(=O)CSc2ccc(C)cc2)cc1OCC | 2% | -4% | 10% | 2% | 1% | 12
CCN(CCCNC(=O)c1cc2c(Cl)nc3ccccc3c2s1)Cc1ccccc1 | / | 23µM* | / | / | ? | /
CC(C)c1nc(SCC(=O)NC2CCCC2)c2ccccc2n1 | -16% | ? | -5% | 1% | -26% | ?
O=C(c1cnccn1)N1CCC[C@@]2(CCN(C(c3ccccc3)c3ccccc3)C2)C1 | / | ? | / | / | -23% | /
O=C(NNc1ccccc1[N+](=O)[O-])Nc1ccc(Cl)c(Cl)c1 | 18µM* | ? | -28% | 18µM* | ? | -93*
CCn1nnnc1Sc1nc(C)nc2scc(-c3ccccc3)c12 | / | 8.9µM* | / | / | ? | /
CN1CCCC(CC2c3ccccc3Sc3ccccc32)C1 (stereo not given) | 21µM* | 8.1µM* | 20% | 18µM* | ? | -58*
CC(C)(C)OC(=O)N1CCC[C@@H]1C(=O)NCc1ccccc1Cl | 11% | -30% | / | 3% | -17% | 30
O=C(Nc1ccc(Cc2ccncc2)cc1)c1cccc([N+](=O)[O-])c1 | 0% | ? | -3% | -15% | ? | -15
CC(C)c1ccc(OCC(=O)N(Cc2ccccc2)c2ccccn2)cc1 | 1% | 16µM* | -18% | -28% | 23µM* | -6
S=c1nc[nH]c2c1sc1nc(N3CCOCC3)c3c(c12)CCCC3 | 15% | 23µM* | 10% | -3% | ? | -7
CCOC(=O)[C@]12Cc3c(cc(OC)c(OC)c3OC)[C@H]1N(C1CCCCC1)C(=O)c1cc(OC)ccc12 | 12µM* | 9.2µM* | / | 12µM* | 9.2µM* | -118*
Cc1ccc(OCc2nc3ccccc3n2Cc2ccccc2Cl)cc1 | / | ? | / | / | 21µM* | /
COC(=O)C1(C)NC(c2ccc(Cl)cc2)C2C(=O)N(c3ccccc3)C(=O)C21 (stereo not given) | -4% | -9% | 6% | -1% | -7% | 3
COc1ccccc1CN1CCOc2ccc(CN3CCCCC3CO)cc2C1 (stereo not given) | / | -16% | / | / | -4%[9.04 µM] | /
CCCCC(=O)Nc1cc(C)c(O)c(-c2nc3ncccc3o2)c1 | / | -2% | / | / | -2% | /
Cc1ccc(S(=O)(=O)Cc2ccc(C(=O)N3CCN(c4ccc(F)cc4)CC3)o2)cc1 | -2% | ? | 23µM* | -29% | ? | -11

Compound activity: PubChem, National Center for Advancing Translational Sciences (NCATS)
